IL1B secr inh – qHTS for Inhibitors of Inflammasome Signaling: IL-1-beta AlphaLISA Primary Screen; THP-1 LPS/ATP IL-1B secretion, AlphaLISA, 16 h; active compounds read low; activity change, % at 57.5 µM; hit rate 4.7% among 360,000; in the data active = activity change below about -50%; inconclusive = mostly about -30% to -49%
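THP-1 cells pretreated 1 hr with compounds (up to 57.5 uM final), then stimulated with LPS (250 ng/mL final) plus ATP (1.25 mM final); secreted IL-1B measured by AlphaLISA after 16 hr, decreased signal indicating inhibition.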
DT40 TDP1 CPT – qHTS for Inhibitors of human tyrosyl-DNA phosphodiesterase 1 (TDP1): qHTS in cells in presence of CPT | hit rate 12% among 420,000 | Potency, µM (titrated, usually from 46.2 µM), for inactives: at the highest dose activity change, negative = growth inhibition, usual class: inhibitors | chicken DT40 Tdp1-/-;hTDP1 cells + 20 nM CPT, ATP luminescence, 48 h | AID 686979, 2013; also: potency is read from the fitted curve at half-maximal effect; nearly all actives have a fitted effect of over 55% in size
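Cell growth measured by CellTiter-Glo luminescence after a minimum 48 h, 37 C compound exposure with 20 nM CPT in Tdp1-knockout DT40 cells stably expressing hTDP1, seeded 400/well; qHTS titration format.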
HT1080 IDH1KD tx – qHTS for induction of synthetic lethality in tumor cells producing 2HG: qHTS for the HT-1080-IDH1KD cell line | hit rate 2% among 360,000 | HT-1080 IDH1 knockdown viability, ATP luminescence, 48 h | Potency, µM (highest dose often 46.1 µM), inactives show at the top dose activity, negative = toxicity, hits mostly cytotoxic;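 also: potency is read from the fitted curve at half-maximal effect; 0% = DMSO wells and -100% = cell-free medium wells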
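% activity derives from luminescence (CellTiter-Glo), normalised to DMSO and no-cell wells. HT-1080-IDH1KD cells, 750/well, had 48 h compound exposure at 37 °C.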
TDP1 cell noCPT – qHTS for Inhibitors of human tyrosyl-DNA phosphodiesterase 1 (TDP1): qHTS in cells in absence of CPT | Potency, µM (series often up to 46.2 µM), inactives show at the highest dose activity change, negative = growth inhibition, hits mostly inhibitors | DT40 Tdp1-/- hTDP1 cells, no CPT, ATP luminescence, 48 h | hit rate 15% among 420,000; also: potency is read from the fitted curve at half-maximal effect; nearly all actives have a fitted effect of over 55% in size
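Seeded 400 DT40-hTDP1 cells/well (vehicle DMSO, no 20 nM CPT); pinned compounds; ≥48 hr at 37 °C; CellTiter-Glo luminescence as viability measure.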
HT1080-NT tox – qHTS for induction of synthetic lethality in tumor cells producing 2HG: qHTS for the HT-1080-NT fibrosarcoma cell line | hit rate 1.6% among 360,000 | Potency, µM (series often up to 46.1 µM), without a hit: top-dose activity, negative = less viability, hits mostly cytotoxic | HT-1080-NT fibrosarcoma viability, CellTiter-Glo ATP luminescence, 48 h;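 also: NT is the 2HG producing partner of a matched IDH1 knockdown line; potency is read from the fitted curve at half-maximal effect; 0% = DMSO-treated cells and -100% = media-only wells without cells; nearly all actives have a fitted effect of over 55% in size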
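HT-1080-NT; 750 cells/well; 5% FBS RPMI; 48 h compound, 37 degrees C; CellTiter-Glo luminescence; curve fitting and curve-class assignment.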
The depositor's hits bear a star; [ ] = another dose, or the depositor's remark. An excerpt weighted towards active compounds, which were near 19% of everything screened. Unless noted, calls follow the shape of the dose curve; as a rule, active = well fitted curve in the direction sought with a large enough effect; inconclusive = small, poorly fitted or top-dose-only effect, or another doubt; inactive = no such curve, though single readings can be large; an effect the other way counts as inactive or inconclusive. Unless noted, % is scaled to controls: 0 for no effect and ±100 for the full control effect.

`C[C@H](O)[C@@H]1CN2CCc3c([nH]c4ccccc34)[C@@H]2C[C@@H]1N(C)C(=O)Nc1ccccc1` gave IL1B secr inh -28, DT40 TDP1 CPT inconclusive, HT1080 IDH1KD tx 5%, TDP1 cell noCPT inconclusive and HT1080-NT tox -19%.
For O=C1N(c2ccccc2)C[C@@H]2C[C@@H](c3cccs3)N3CCC[C@@]123 the results were IL1B secr inh -5, DT40 TDP1 CPT -24%, HT1080 IDH1KD tx -3%, TDP1 cell noCPT -28% and HT1080-NT tox 5%.
`O=C(Nc1ccc(Cl)c(C(F)(F)F)c1)NC1CC2CCCC(C1)N2C1CC1` (stereo not drawn) gave IL1B secr inh inconclusive, DT40 TDP1 CPT 11µM*, HT1080 IDH1KD tx inconclusive, TDP1 cell noCPT 11µM* and HT1080-NT tox inconclusive.
For Cc1ccc(NC(=S)N(CCN2CCCCC2)Cc2ccco2)cc1 the results were IL1B secr inh inconclusive, DT40 TDP1 CPT inconclusive, HT1080 IDH1KD tx 11%, TDP1 cell noCPT 16µM* and HT1080-NT tox 15%.
For Cn1c(SCC(=O)NCc2ccco2)nnc1-c1cccc(NC(=O)c2ccccc2)c1 the results were DT40 TDP1 CPT -9% and TDP1 cell noCPT -2%.
For O=S1(=O)N=C2CCCCCN2C(c2ccncc2)N1 (stereo not drawn) the results were IL1B secr inh 3, DT40 TDP1 CPT -3%, HT1080 IDH1KD tx 0%, TDP1 cell noCPT -10% and HT1080-NT tox 2%.
`COc1ccc(CCN(C)CCCOc2ccc(S(=O)(=O)c3[nH]c4ccccc4c3C(C)C)cc2)cc1OC` gave DT40 TDP1 CPT 13µM* and TDP1 cell noCPT 9.4µM*.
For Cc1ccc(NC(=O)CSCC(=O)Nc2cc(C(F)(F)F)ccc2N2CCOCC2)cc1 the results were IL1B secr inh -5, DT40 TDP1 CPT 18µM*, HT1080 IDH1KD tx -27%, TDP1 cell noCPT 21µM* and HT1080-NT tox -8%.
COc1cccc(CC2(CO)CCCN(Cc3ccccc3-c3ccco3)C2)c1 (stereo not drawn) was read as IL1B secr inh 19, DT40 TDP1 CPT inconclusive, HT1080 IDH1KD tx inconclusive, TDP1 cell noCPT inconclusive and HT1080-NT tox inconclusive.
`CCOc1ccc(N(CC(=O)Nc2ccc(C)cc2)S(=O)(=O)c2c(C)noc2C)cc1` gave IL1B secr inh -11, DT40 TDP1 CPT inconclusive, HT1080 IDH1KD tx -6%, TDP1 cell noCPT -27% and HT1080-NT tox -16%.
Screening CC1(C(=O)NS(=O)(=O)c2ccc(Cl)cc2)CCN1C(=O)CC1CC1 (stereo not drawn) returned IL1B secr inh 1, DT40 TDP1 CPT -1%, HT1080 IDH1KD tx 22%, TDP1 cell noCPT 15% and HT1080-NT tox 27%.
`COc1ccccc1C(=O)NCCC(=O)NCC(C)(C)N1CCOCC1` gave IL1B secr inh inactive, DT40 TDP1 CPT -8%, HT1080 IDH1KD tx -1%, TDP1 cell noCPT 5% and HT1080-NT tox -17%.
For c1cc2c(cc1Nc1nc(-c3ccc4c(c3)OCO4)cs1)OCCO2 the results were IL1B secr inh -15, DT40 TDP1 CPT inconclusive, HT1080 IDH1KD tx 4%, TDP1 cell noCPT -26% and HT1080-NT tox 1%.
`Cc1ccccc1N=Nc1c(O)n(C)c2ccccc12` gave IL1B secr inh 19, DT40 TDP1 CPT inconclusive, HT1080 IDH1KD tx -8%, TDP1 cell noCPT 23µM* and HT1080-NT tox 3%.
For Cc1ccc(/C=N/Nc2nc3ccccc3[nH]2)s1 the results were IL1B secr inh -108*, DT40 TDP1 CPT 15µM*, HT1080 IDH1KD tx -7%, TDP1 cell noCPT inconclusive and HT1080-NT tox 1%.
Screening Cc1ccc(S(=O)(=O)N2CCCCC2)cc1C(=O)N(C)CC(=O)Nc1ccc(Cl)c(C(F)(F)F)c1 returned IL1B secr inh -56*, DT40 TDP1 CPT inconclusive, HT1080 IDH1KD tx 3%, TDP1 cell noCPT inconclusive and HT1080-NT tox 10%.
For CCN(C(=O)CN1C(=O)S/C(=C\c2ccc(Cl)cc2)C1=O)C1CCS(=O)(=O)C1 (stereo not drawn) the results were IL1B secr inh -13, DT40 TDP1 CPT -30%, HT1080 IDH1KD tx 0%, TDP1 cell noCPT -9% and HT1080-NT tox 0%.
O=C1C=C(c2ccc(Oc3ccccc3)cc2)C[C@@H](c2ccc(F)cc2)C1 was read as IL1B secr inh inconclusive, DT40 TDP1 CPT 18µM*, HT1080 IDH1KD tx 0%, TDP1 cell noCPT inconclusive and HT1080-NT tox -3%.
For CCCn1c(C2CCCN2c2nc(-c3ccc(C)cc3)cs2)nc2ccccc21 (stereo not drawn) the results were IL1B secr inh 27, DT40 TDP1 CPT inconclusive, HT1080 IDH1KD tx inconclusive, TDP1 cell noCPT inconclusive and HT1080-NT tox inconclusive.
`CC1(C)CC2CC(C)(CN2S(=O)(=O)c2ccc(C(=O)Nc3ccc(Cl)c(S(=O)(=O)N4CCOCC4)c3)cc2)C1` (stereo not drawn) gave IL1B secr inh 27, DT40 TDP1 CPT 3.3µM*, HT1080 IDH1KD tx -14%, TDP1 cell noCPT 3.7µM* and HT1080-NT tox -10%.
For COc1ccc(-c2cn[nH]c2-c2ccc(OC)cc2O)cc1 the results were IL1B secr inh -84*, DT40 TDP1 CPT inconclusive, HT1080 IDH1KD tx inconclusive, TDP1 cell noCPT inconclusive and HT1080-NT tox inconclusive.
`CCOC(=O)c1c(C)[nH]c(C)c1S(=O)(=O)N(C)CC(=O)Nc1ccccc1` gave IL1B secr inh 8, DT40 TDP1 CPT 7%, HT1080 IDH1KD tx -1%, TDP1 cell noCPT -11% and HT1080-NT tox -4%.
Screening COc1ccc(-c2nnn(CC(=O)NCCc3ccc(OC)c(OC)c3)n2)cc1 returned IL1B secr inh 34, DT40 TDP1 CPT -6%, HT1080 IDH1KD tx -1%, TDP1 cell noCPT -17% and HT1080-NT tox 1%.
COc1ccc(CCNc2cc(C)[nH]c(=O)c2)cc1OC was read as IL1B secr inh inconclusive, DT40 TDP1 CPT 0%, HT1080 IDH1KD tx 4%, TDP1 cell noCPT 11% and HT1080-NT tox 13%.
Screening COc1ccc(-c2nn(-c3ccccc3)cc2CNC[C@H]2O[C@@H](n3cnc4c(N)ncnc43)[C@H](O)[C@@H]2O)cc1 returned IL1B secr inh inconclusive, DT40 TDP1 CPT -11%, HT1080 IDH1KD tx -1%, TDP1 cell noCPT -15% and HT1080-NT tox 4%.
For Nc1cccc(-c2nc3cc(S(=O)(=O)c4ccc5oc(-c6cccc(N)c6)nc5c4)ccc3o2)c1 the results were IL1B secr inh -1, DT40 TDP1 CPT 8.2µM*, HT1080 IDH1KD tx inconclusive, TDP1 cell noCPT inconclusive and HT1080-NT tox inconclusive.
CCOC(=O)c1c(C)n(C)c2c(C)cc(O)c(OC(=O)CC)c12 was read as IL1B secr inh -4, DT40 TDP1 CPT 7.3µM*, HT1080 IDH1KD tx 1%[9.24 µM], TDP1 cell noCPT inconclusive and HT1080-NT tox 9%.
